Data reported in PubChem BioAssay (NCATS).
Inconclusive results are not listed. Calls of active or inactive are those of the source. Calls follow the shape of the dose curve; as a rule, active = well fitted curve in the direction sought with a large enough effect; inconclusive = small, poorly fitted or top-dose-only effect, or another doubt; inactive = no such curve, though single readings can be large; an effect the other way counts as inactive or inconclusive.

Columns and labels:
[1] = target: Calcium and integrin-binding protein 1 (Homo sapiens) (UniProt Q99828); assay: Primary qHTS for Identification of Calcium Integrin Binding Protein 1 (CIB1) Competitor (AID 1508620);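 also: GST tagged CIB1 binding a fluorescein labelled alphaIIb integrin peptide tracer; top concentration of the series differs between compounds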
Calcium and integrin-binding protein 1 (Homo sapiens), sequence (Q99828 whole entry, looked up): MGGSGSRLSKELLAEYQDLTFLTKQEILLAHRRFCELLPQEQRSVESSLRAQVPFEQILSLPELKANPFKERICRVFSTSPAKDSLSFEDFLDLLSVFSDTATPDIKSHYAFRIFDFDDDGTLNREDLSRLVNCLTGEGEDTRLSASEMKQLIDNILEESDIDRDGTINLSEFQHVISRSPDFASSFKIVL
Summary of the method: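 CIB1-GST (1 uM final) and compound incubated 15 min at room temperature before adding FITC-alphaIIb peptide tracer (100 nM final). Competition for binding read by fluorescence polarization (ex 480, em 540) after another 15 min at room temperature.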

[2] = Primary qHTS for inhibitors of nuclear receptor binding SET domain protein 2 (NSD2) in an isogenic RCH-ACV NSD2 p.E1099K mutant (9B) (AID 1645876); also: nearly all actives have a fitted effect of over 70% in size
[3] = Primary qHTS for inhibitors of nuclear receptor binding SET domain protein 2 (NSD2) in an RCH-ACV wild type WT cells (2C) (AID 1645877); also: nearly all actives have a fitted effect of over 70% in size
% is scaled to controls: 0 for no effect and ±100 for the full control effect.

C=C1CC[C@]2(C(=O)O[C@@H]3O[C@H](CO)[C@@H](O)[C@H](O)[C@H]3O)CC[C@]3(C)C(=CCC4[C@@]5(C)C[C@H](O)[C@@H](O[C@@H]6O[C@H](C(=O)O)[C@@H](O)[C@H](O)[C@H]6O)[C@](C)(C=O)C5CC[C@]43C)C2C1 (stereo not given in full)
inactive: Potency [1] | activity change, negative = viability loss [2] -1.03% [at 9.23 µM] | activity change, negative = cell killing [3] -2.63% [at 9.23 µM]

CC(C)C1(O)C=C2C(=O)CC3C(C)(C(=O)O)CCCC3(C)C2CC1 (stereo not given)
inactive: Potency [1] | Potency [2] | Potency [3]

CC(C)(O)C(O)C(=O)OCc1ccc(O[C@@H]2O[C@H](CO)[C@@H](O)[C@H](O)[C@H]2O)cc1 (stereo not given in full)
inactive: Potency [1] | Potency [2] | Potency [3]

C=C(C)C1CCC2(C(=O)OC3OC(COC4OC(CO)C(O)C(O)C4O)C(OC4OC(C)C(O)C(O)C4O)C(O)C3O)CCC3(C(=O)O)C(CCC4C5(C)CCC(=O)C(C)(C)C5CCC43C)C12 (stereo not given)
inactive: Potency [1] | outcome [2] inactive [at 9.23 µM] | outcome [3] inactive [at 9.23 µM]

C/C=C(\C)C(=O)OC[C@H]1O[C@@H](O[C@H]2[C@@H](O[C@H]3O[C@H](COC(=O)/C(C)=C/C)[C@@H](O)[C@H](O)[C@H]3O[C@@H]3O[C@H](COC(=O)/C(C)=C/C)[C@@H](O)[C@H](OC(=O)/C(C)=C/C)[C@H]3O)O[C@H](COC(=O)/C(C)=C/C)[C@@H](O)[C@@H]2O)[C@H](O)[C@@H](O)[C@@H]1O
inactive: Potency [1] | activity change, negative = viability loss [2] -1.81% [at 9.23 µM] | activity change, negative = cell killing [3] -6.87% [at 9.23 µM]

CC(=O)OC[C@]12[C@@H](OC(=O)c3ccoc3)C[C@@H]3[C@@H](OC(C)=O)[C@]1(OC3(C)C)[C@@](C)(O)C[C@H](OC(=O)c1ccoc1)[C@@H]2OC(=O)c1ccoc1
inactive: Potency [1] | Potency [2] | Potency [3]

CC1(C)CCC[C@@]2(C)[C@H]1[C@H](O)C=C(CO)[C@]2(O)CO
inactive: Potency [1] | Potency [2] | Potency [3]

C=C1C[C@]23C[C@H]1CC[C@H]2[C@]1(C)CC[C@H](O)[C@@](C)(C(=O)O)[C@H]1[C@@H]3C(=O)O
inactive: Potency [1] | Potency [2] | Potency [3]

CC1(C)CC[C@]2(C(=O)O)CC[C@]3(C)C(=CCC4[C@@]5(C)CC[C@H](O)C(C)(C)C5CC[C@]43C)C2C1 (stereo not given in full)
inactive: Potency [1] | Potency [2] | Potency [3]

C=C(CCO[C@@H]1O[C@H](CO)[C@@H](O)[C@H](O)[C@H]1O)C(=O)O
inactive: Potency [1] | Potency [2] | Potency [3]

C[C@@H]1O[C@@H](OC(=O)Cc2ccccc2)[C@H](O)[C@H](O)[C@H]1O
inactive: Potency [1] | Potency [2] | Potency [3]

O=C(O)Cc1cn([C@@H]2O[C@H](CO)[C@@H](O)[C@H](O)[C@H]2O[C@@H]2O[C@H](CO)[C@@H](O)[C@H](O)[C@H]2O)c2ccccc12
inactive: Potency [1] | Potency [2] | Potency [3]

C=C1C(OC(C)=O)[C@@]23CCC4[C@](C)(C(=O)O)CCC[C@@]4(C)[C@]2(O)CC[C@H]1C3 (stereo not given in full)
inactive: Potency [1] | Potency [2] | Potency [3]

COc1cc(C)c(C(=O)NC2C(C)OC(OC3CCC(C)C4C3C=C(C)C3/C(C)=C\CC/C(C)=C/C5(C)C=C(C(=O)O)C(C)CC56OC(=O)/C(=C(\O)C34C)C6=O)C(O)C2(C)O)c(O)c1 (stereo not given)
inactive: Potency [1] | activity change, negative = viability loss [2] 4.33% [at 9.23 µM] | outcome [3] inactive [at 9.23 µM]

COC(=O)C1(O)C(OC(C)=O)CCC2C3(CC(c4ccoc4)OC3=O)C(C)=CCC21C(=O)OC (stereo not given)
inactive: Potency [1] | Potency [2] | Potency [3]

CC1=CC(=O)C2C(C)(C)CCC[C@]2(C)[C@H]1CC[C@H](C)CC(=O)O (stereo not given in full)
inactive: Potency [1] | Potency [2] | Potency [3]

CC1CCC2(C)CCC3(C)C(=CCC4C5(C)CCC(O)C(C)(C(=O)O)C5CCC43C)C2C1C (stereo not given)
inactive: Potency [1] | Potency [2] | Potency [3]

C[C@H]1CC(=O)C2=C(C1)C(O)C(O)[C@@]1(O)[C@H]2C(=O)c2cccc(O)c2[C@@H]1O (stereo not given in full)
inactive: Potency [1] | Potency [2] | Potency [3]

O=C(/C=C/c1ccc(O)c(O)c1)O[C@H]1[C@H](OC2CCCCC2O)O[C@H](CO)[C@@H](O)[C@@H]1O (stereo not given in full)
inactive: Potency [1] | Potency [2] | Potency [3]

CC1=C2CC(=O)C(C)CC/C=C(\C)CC2(O)OC1=O (stereo not given)
inactive: Potency [1] | Potency [2] | Potency [3]

COc1cc(C2OCC3(O)C(c4ccc(O[C@@H]5O[C@H](CO)[C@@H](O)[C@H](O)[C@H]5O)c(OC)c4)OCC23O)ccc1O (stereo not given in full)
inactive: Potency [1] | Potency [2] | Potency [3]

CC(C)(O)[C@@H]1CC[C@]2(CO)[C@@H](O)CC[C@](C)(O)[C@H]2[C@@H]1O[C@@H]1O[C@H](CO)[C@@H](O)[C@H](O)[C@H]1O
inactive: Potency [1] | Potency [2] | Potency [3]

C=C1CC2C3(C)C=CC(=O)OC(C)(C)C3CC(OC(C)=O)C2(C)C2C(=O)OC(C)C(=O)C12C (stereo not given)
inactive: Potency [1] | Potency [2] | Potency [3]

C[C@@H]1C(=O)O[C@H](C)[C@H]1C[C@@H](O)[C@](C)(O)[C@H]1CC[C@@]2(O)C3=CC(=O)[C@@H]4C[C@@H](O)[C@@H](O)C[C@]4(C)C3CC[C@]12C (stereo not given in full)
inactive: Potency [1] | Potency [2] | Potency [3]

CC(=O)O[C@@H]1[C@H](O[C@@H]2OC[C@](O)(CO)[C@H]2O)[C@@H](O[C@@H]2O[C@@H](C)[C@H](O)[C@@H](O[C@@H]3O[C@H](CO)[C@@H](O)[C@H](O)[C@H]3O)[C@H]2O)[C@H](OC(=O)[C@]23CCC(C)(C)C[C@H]2C2=CCC4[C@@]5(C)C[C@H](O)[C@H](O[C@@H]6O[C@H](C(=O)O)[C@@H](O)[C@H](O)[C@H]6O)[C@@](C)(C(=O)O)C5CC[C@@]4(C)[C@]2(C)CC3)O[C@@H]1C (stereo not given in full)
inactive: activity change, negative = inhibition [1] 4.9% [at 12.4 µM] | activity change, negative = viability loss [2] 4.2% [at 9.23 µM] | outcome [3] inactive [at 9.23 µM]
